Screening data (PubChem)
This is a sample that favours compounds with a hit; in the whole collection about 2.4% have one here.
Pol beta inh: qHTS Assay for Inhibitors of DNA Polymerase Beta | Potency, µM (doses to about 114 µM), usual class: inhibitors | Pol beta primer extension/strand displacement, fluorescence kinetic | AID 485314, 2010 | actives 1.3% (n = 340,000) | P06746
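Values derive from four-parameter Hill fits of normalized kinetic data: reads at 0 and 10 min following addition of 50 nM substrate to 10 nM Pol beta preincubated 15 min with compound.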
POLK inh: qHTS for Inhibitors of Polymerase Kappa. DNA polymerase kappa (Homo sapiens), Q9UBT6. purified Pol kappa, fluorescent DNA synthesis assay, 10 min. Potency, µM (doses to about 107 µM), usual class: inhibitors. actives 0.53% (n = 400,000). AID 588579, 2011
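Here, compound and 10 nM enzyme are combined for 15 min at room temperature; adding 50 nM substrate (final) starts DNA synthesis, tracked by fluorescence at 0 and 10 min against buffer-only wells.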
Pol eta inh: qHTS for Inhibitors of Polymerase Eta; actives 1.2% (n = 390,000); recombinant Pol eta, fluorescent DNA replication assay; Potency, µM (highest dose often 114 µM), usual class: inhibitors; DNA polymerase eta (Homo sapiens), Q9Y253; AID 588591, 2011
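Pol eta at 10 nM preincubated with compounds 15 min at room temperature; reaction started with fluorescent substrate (50 nM final) and read kinetically at 0 and 10 min.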
Pol iota inh: qHTS for Inhibitors of Polymerase Iota; DNA polymerase iota (Homo sapiens), Q9UNA4; Pol iota fluorescent replication assay, 10 min; Potency, µM (series often up to 115 µM), usual class: inhibitors; actives 1% (n = 390,000)
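Fluorescent replication assay read twice, at 0 min and 10 min after adding 50 nM (final) substrate. Enzyme (10 nM) and compounds were first incubated 15 min at room temperature; enzyme-free buffer wells were negative controls.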
FEN1 inh: qHTS Assay for the Inhibitors of Human Flap endonuclease 1 (FEN1). P39748. Recombinant FEN1 flap cleavage, fluorescence, 15 min. Potency, µM (highest dose often 114 µM), usual class: inhibitors. actives 0.35% (n = 390,000). AID 588795, 2011; further: nearly all actives have a fitted effect of over 65% in size
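Quantitative HTS format: each compound was titrated, incubated with 10 nM nuclease for 15 min at room temperature, then challenged with flap substrate at 50 nM final. Signal change over 15 min gave concentration–effect curves.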
WRN inhibitor: qHTS for Inhibitors of WRN Helicase | Bifunctional 3'-5' exonuclease/ATP-dependent helicase WRN (Homo sapiens), Q14191 | WRN helicase unwinding, fluorescent forked duplex, kinetic | Potency, µM (highest dose often 114 µM), hits mostly inhibitors | actives 0.46% (n = 360,000) | AID 651768, 2012; further: nearly all actives have a fitted effect of over 55% in size
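WRN at 20 nM final preincubated with compound 15 min at room temperature; reaction started with 100 nM fluorophore/quencher forked duplex oligonucleotide and 2 mM ATP final. Unwinding followed kinetically by red fluorescence (ex 525, em 598 nm).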
Numbers stand for hits; n = inactive; u = inconclusive; x = no result shown; ! = not active in a repeat; [ ] = another dose, or the depositor's remark. The call rests on the fitted dose curve; in most records, active means well fitted curve in the direction sought with a large enough effect; inconclusive means small, poorly fitted or top-dose-only effect, or another doubt; inactive means no such curve, though single readings can be large; an effect the other way counts as inactive or inconclusive.

SMILES	Pol beta inh	POLK inh	Pol eta inh	Pol iota inh	FEN1 inh	WRN inhibitor
O=c1c(O)c(-c2ccc(O)c(O)c2)oc2ccccc12	x	0.35µM	x	x	x	x
COc1cc(-c2noc(-c3ccc(NCc4ccccc4)c([N+](=O)[O-])c3)n2)cc(OC)c1OC	44.7µM	n	n	n	n	x
CCc1ccc(OCC(=O)NNC(=O)Cc2cccs2)cc1	20µM	n	u	n	n	n[11.6 µM]
O=C(O)CCCCCN1C(=O)/C(=C\c2ccncc2)SC1=S	n	n	n	u	n	n
COc1cc(/C=C2\SC(=Nc3ccccc3OC)NC2=O)ccc1O	n	n	n	n	u	n
Cn1c(=O)c(NCCc2ccccc2)c2c3c(cccc31)C(=O)c1ccccc1-2	14.1µM	u	u	u	56.2µM	39.8µM
O=C1C(Cl)=C(N2CCN(c3ccccc3[N+](=O)[O-])CC2)C(=O)c2ccccc21	n	n	u	7.94µM	n	n
Cc1oc(-c2ccccc2Cl)nc1CSCC(=O)N1CCCC1	79.4µM	n	n	n	n	n
COc1cc(-c2nnc(SCC(=O)c3ccc(C)cc3)o2)cc(OC)c1OC	n	n	n	n	n	n
CC(=O)c1ccc2c(c1)OCCOCCOCCO2	n	n	n	n	n	n
CCOc1ccc(CNC(=O)C2CCCN(S(=O)(=O)c3ccc4c(c3)CCCC(=O)N4)C2)cc1 (centres undefined)	n	n	n	n	n	x
CCN(Cc1ccc2c(c1)OCO2)C(=O)/C=C/c1cccc(Br)c1	n	n	n	n	n	n
Cc1c(Cl)cccc1NC(=O)CCS(=O)(=O)c1ccc2c(c1)CC(=O)N2C	n	n	n	n	n	x
O=C(CSc1nnc(C2CC2)n1C1CC1)c1ccc(F)c(F)c1	x	n	n	n	n	n
CCc1cc(=O)oc2cc(C)c(CN3CCCC(C)C3)c(O)c12 (centres undefined)	3.2µM	10µM	35µM	3.5µM	50µM	35µM
CCCCNC(=O)c1sc(=S)n2c1[nH]c(=O)c1ccccc12	u	n	u	n	u	u
O=S(=O)(Nc1cc(Sc2cccc3cccnc23)c(O)c2ccccc12)c1ccc(F)cc1	n	n	n	u	u	22.4µM
CC(=O)N1CCc2cc(S(=O)(=O)CCC(=O)N3CCN(c4ccccc4)CC3)ccc21	1.26µM	n	n	n	n	n
COc1c(CC(=O)c2cc3c(cc2O)OC(C)(C)C(O)C3)ccc2c1C=CC(C)(C)O2 (centres undefined)	x	n	x	x	x	x
COc1cccc(C2CC(c3cccs3)=NN2C(=O)CSc2nc3c(cnn3-c3ccc(F)cc3)c(=O)[nH]2)c1OC (centres undefined)	n	n	n	n	17.8µM	n
CN(C)c1c(Cl)cc(/C=C/c2ccnc3ccccc23)cc1Br	x	n	x	u	n	x
COc1ccccc1C(=O)NN1C(=O)/C(=C/c2cccn2C)SC1=S	n	x	x	x	x	x
O=C(N/N=C/c1cc(Cl)cc([N+](=O)[O-])c1O)c1cc(-c2ccccn2)nc2ccccc12	n	n	79µM	n	n	n
Cc1ccc(-c2[nH]ncc2CNCc2ccc(CN(C)C)cc2)cc1	x	n	x	n	n	x
CC(C)C[C@@H](CNCC(=O)[C@H](Cc1c[nH]c2ccccc12)NC(=O)c1[nH]cnc1C(=O)N[C@H](CN)CC(C)C)NC(=O)c1nc[nH]c1C(=O)N[C@@H](CC(=O)O)C(=O)O	x	u	50µM	u	n	n
SMILES	Pol beta inh	POLK inh	Pol eta inh	Pol iota inh	FEN1 inh	WRN inhibitor
COc1ccc(/C=C/C(=O)c2c(O)c(OC)c3occc3c2OC)cc1OC	x	n	x	n	n	x
COC(=O)COc1c(/C=C\c2nc(O)c([N+](=O)[O-])c(=O)[nH]2)cccc1OC	n	n	n	u	n	n
O=C(N/N=C/c1coc2ccccc2c1=O)c1ccncc1	n	n	n	n	n	n
CC(=O)c1c(C(C)=O)c(C)n(-c2ccc(C(=O)O)cc2)c1C	n	n	n	n	n	n
Cc1ccccc1NC(=O)C(=O)NCC(c1ccc2c(c1)OCO2)N1CCN(c2ccccc2)CC1 (centres undefined)	n	n	n	n	n	x
C/C(=N/NC(=O)C(O)(c1ccccc1)c1ccccc1)c1ccc([N+](=O)[O-])o1	13µM	n	79µM	u	n	n
[O-]c1c[n+](-c2ccc(-[n+]3cc([O-])on3)cc2)no1	7.1µM	n	45µM	u	n	n[11.6 µM]
Nc1ccc(/C=C/c2cccc3cccnc23)cc1	x	n	x	n	n	x
Cc1ccc(C)n1-c1ccc(C(=O)O)cc1	3.2µM	x	x	x	x	x
CN(C)c1ccc(/C=C2\C(=O)/C(=C\c3ccc(N(C)C)cc3)c3ccccc32)cc1	x	n	x	n	n	x
CCOc1cc(/C=C2\COc3ccccc3C2=O)cc(Br)c1OCC(=O)N(C)C	n	n	u	17.8µM	n	n
CCc1nnc(N/N=C\c2ccc(OC(C)=O)c(OC)c2)n1N	n	n	n	2µM	n	n[11.6 µM]
Cc1scc(C(=O)NCc2ccco2)c1-c1ccccc1	22.4µM	n	u	u	n	n
Cc1cccc(-n2c(C)cc(/C=C3/C(=N)N4C(c5ccccc5)=CSC4=NC3=O)c2C)c1	n	n	n	n	n	n
C=CCn1c(SCc2nc3sc(C(=O)O)c(C)c3c(=O)[nH]2)nnc1-c1ccccc1	n	n	31.6µM	u	n	n
CN(Cc1ccco1)c1cc(-c2ccoc2)ncn1	x	25µM	x	x	x	x
COc1cccc(CNCCO)c1OCc1ccc(Cl)cc1	n	n	n	n	n	n
CC(NC(=O)c1cccs1)C(c1cccs1)N1CCN(c2ccccc2)CC1 (centres undefined)	n	n	n	u	n	n
COc1ccc(OC)c(Nc2sc(C(=O)c3ccccc3)c(N)c2S(=O)(=O)c2ccccc2)c1	n	n	n	n	n	x
COc1ccc(N2CC(C(=O)Nc3ccc(S(=O)(=O)Nc4nccs4)cc3)CC2=O)c(OC)c1 (centres undefined)	x	u	50.1µM	u	n	n
Cc1cccc(/C=N/n2c(-c3cc(-c4ccccc4)n[nH]3)n[nH]c2=S)c1	56µM	n	n	n	n	n
Cc1ccc(N2CC(NC(=O)c3cc4ccccc4o3)CC2=O)cc1 (centres undefined)	n	n	n	n	n	x
N[C@H](CSC(c1ccccc1)(c1ccccc1)c1ccccc1)C(=O)O	x	n	x	x	x	x
Cc1cc(/C=C2\SC(=O)N(CC(=O)Nc3ccccc3F)C2=O)c(C)n1C	n	n	n	n	n	n
O=C(Nc1ccc2oc(-c3ccccc3F)nc2c1)c1ccccc1Cl	n	n	n	n	n	x
Cc1cc(NC(=O)C2CC=CCC2C(=O)O)no1 (centres undefined)	22µM	n	u	n	n	n
COc1cccc(=O)c2c(C)n(-c3ccc(C(=O)O)cc3)c(C)c12	16µM	50µM	13µM	16µM	n	u
